The results in this text go back to PubChem BioAssay AID434973 (Sanford-Burnham Center for Chemical Genomics, 2010).

Hit rate of the full screen: of about 330,000 compounds, about 4,900 (1.5%) were called active. The entries come from a sample that favours actives as a whole. Unmarked numbers belong to inactive results.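 Rule for the calls: active = inhibition above about 50% at the single test dose (limit read from the data); inactive = the rest.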

This assay concerns the target Sentrin-specific protease 7 (Homo sapiens) (UniProt Q9BQF6). In words: blockers of human SENP7 peptidase activity – biochemical, luminescence, uHTS, primary screen (AID 434973).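 Note: plate controls were DMSO with enzyme for no effect and no enzyme buffer wells for full effect.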 The following applies: recombinant SENP7, Z-RLRGG-aminoluciferin luminescence, 40 min; at 5 µM; active compounds read high.
For the molecule `O=C(/C=C/c1ccc2c(c1)OCO2)NCc1cn2cc(Cl)ccc2n1`, the inhibition (usually the change of the read-out against control, counted positive when it falls) is 0.536%.

On to `CC(C)c1ccc(C(=O)OC2CCOC2=O)cc1` (configuration not stated), for which the inhibition was 5.83%.

As to `C/C(CC(=O)N1CCN(C=O)CC1)=N\NC(=O)c1ccc(Br)cc1`, the inhibition is 4.47%.

`COc1cccc(NCCC(=O)c2cccc([N+](=O)[O-])c2)c1`: the inhibition is 13.1%.

`Clc1ccc(-c2nc3ccccn3c2CN2CCSCC2)cc1`: the inhibition is -5.08%.

On to `Cc1ccccc1N1CC(c2nc3ccccc3[nH]2)CC1=O` (configuration not stated), for which the inhibition is 4.87%.

Take `COc1cc(CNC2CCCCC2)c(Br)cc1OC1CCCC1`: the inhibition was -2.57%.

For the molecule `O=C(O)C1=CCCN(CCON=C(c2ccccc2)c2ccccc2)C1`, the inhibition is 1.76%.

Consider `COc1cccc(C(=O)Nc2nnc(S(=O)(=O)N3CCCCC3)s2)c1`, for which the inhibition is 11.4%.

On to `O=C(c1ccc(S(=O)(=O)c2ccccc2)cc1)N1CCCCCC1`, for which the inhibition was 3.58%.

Consider `CC(=O)c1ccc(NC(=O)c2ccc3c(Cl)c4c(nc3c2)CCCC4)cc1`, for which the inhibition is -3.44%.

Take `CSc1ccc(C#N)cc1NC(=O)c1ccc(Cl)cc1`: the inhibition was 0.394%.

On to `O=C(O)c1ccc(N/N=C/c2ccc3ncccc3c2)cc1`, for which the inhibition was 99.3% (active).

With `CCOc1ccc(N2C(=O)/C(=C/c3ccc(C)o3)N(C)C2=S)cc1`, the inhibition is 6.54%.

For the molecule `CS(=O)(=O)Nc1cccc(C2=NN(C(=O)c3cccc(F)c3)C(c3cccs3)C2)c1` (configuration not stated), the inhibition was 6.94%.

`Clc1ccc(Nc2ccc3ccccc3n2)cc1`: the inhibition was 89.6% (active).

As for `COC(=O)c1ccc(NCC(=O)N2CCCCCC2)cc1`, the inhibition is -4.94%.

For `CCC(=O)NC(Nc1cc(C)ccn1)(C(F)(F)F)C(F)(F)F`, the inhibition was 98.5% (active).

For `Cc1ccsc1C(=O)OCC(=O)c1cc(C)n(CC2CCCO2)c1C` (configuration not stated), the inhibition is 94.5% (active).

For the molecule `COc1cccc(NC(=O)CCNS(=O)(=O)c2ccc3c(c2)oc(=O)n3C)c1`, the inhibition was 7.4%.

As for `COC(=O)c1cccc(-n2[nH]nnc2=S)c1`, the inhibition is 8.95%.

On to `O=C(OCc1ccc([N+](=O)[O-])cc1)C1CC(=O)N(Cc2ccccc2Cl)C1` (configuration not stated), for which the inhibition is 2.69%.

As for `Cc1cc(C(=O)Cn2cnc3cc([N+](=O)[O-])ccc3c2=O)c(C)n1CC1CCCO1` (configuration not stated), the inhibition was 1.73%.

Take `Cc1ccc(-n2cc3ccc([N+](=O)[O-])cc3n2)cc1`: the inhibition is 87.9% (active).

On to `Cc1ccc2cc3cc(C(=O)N4CCCCCC4)oc3nc2c1`, for which the inhibition was 55.3% (active).

As to `NCCCC[C@@H]1NC(=O)[C@H](CCC(=O)O)NC(=O)c2cc([N+](=O)[O-])cc(I)c2NCC[C@@H](C(N)=O)NC1=O`, the inhibition is 0.545%.

With `CC(C)Cc1ccc(S(=O)(=O)N2CCN(C(=O)c3ccco3)CC2)cc1`, the inhibition is 3.59%.

For `CC(=O)Nc1ccc(S(=O)(=O)Nc2cc(C)cn(Cc3ccc(C)cc3)c2=O)cc1`, the inhibition was 2.97%.

With `C=CCNC(=S)N1CCN(CCN=Cc2c(C)[nH]n(-c3ccc([N+](=O)[O-])cc3)c2=O)CC1`, the inhibition was 87.2% (active).

Take `COC(=O)C(=Nc1ccccc1)/C(C(=O)C(=O)N(C)c1ccccc1)=C(\O)c1ccc(Cl)cc1`: the inhibition is -1.49%.

On to `Cc1ccccc1Nc1nc(-c2cccnc2)cs1`, for which the inhibition was 54.3% (active).

For the molecule `CC(=O)Nc1cccc(-c2nc3ccccc3s2)c1C`, the inhibition is -8.72%.

In the case of `Cc1cccc(S(=O)(=O)N2CN(CC3CCCO3)c3nc4ccccc4nc32)c1` (configuration not stated), the inhibition was -0.481%.

Regarding `O=C(Nc1ccc(C2CC2(Cl)Cl)cc1)c1cccc([N+](=O)[O-])c1` (configuration not stated), the inhibition was 54.2% (active).

For `O=C(OCC(=O)N1CCCC1)c1ccco1`, the inhibition is -6.82%.

Regarding `Cc1noc(C)c1/C=N/Nc1ccc2ccccc2n1`, the inhibition is 52.5% (active).

With `COc1ccc(C2=NS(=O)(=O)N(C)C(C(=O)N3CCCCC3)=C2)cc1`, the inhibition is -5.66%.

`OC(c1nnc(-c2ccccc2)o1)c1cccs1` (configuration not stated): the inhibition was 2.83%.

Take `Cc1ccn2c(=O)c(C(=O)NCCC3=CCCCC3)c(O)nc2c1`: the inhibition is 9.74%.

For `COc1ccc(C(=O)NC2=NCCS2)c(OC)c1`, the inhibition is 24.6%.

Turning to `Cc1ccc(Nc2nnc(SC(C)C(=O)NC3CC3)s2)cc1` (configuration not stated), the inhibition was 7.35%.

For `COc1cccc(C(=O)Nc2ccc(N3CCCC3)cc2)c1`, the inhibition was 99.4% (active).

In the case of `C=C(Br)Cn1c(CCCC)nc2ccccc21`, the inhibition is 2.52%.

For the molecule `CC1Cc2ccccc2N1C1=CC(=O)CC(C)(C)C1` (configuration not stated), the inhibition is -3.44%.

With `Cc1ccc(-n2nc3ccc(NC(=O)/C=C/c4ccco4)cc3n2)cc1C`, the inhibition was -3.4%.

For the molecule `COc1cc(C(=O)OCC(=O)NC23CC4CC(CC(C4)C2)C3)cc(OC)c1OC`, the inhibition is 7.88%.

In the case of `Cc1cccc(OCC(=O)Nc2ccc(NC(=O)c3ccco3)c(C)c2)c1`, the inhibition is 7.42%.

Take `O=C(NCc1ccccn1)Nc1ccc(Cl)cc1`: the inhibition is 0.805%.

With `O=C(N/N=C/c1ccc([N+](=O)[O-])cc1)C(=O)N1CCCC1`, the inhibition is -3.45%.

For `Cc1ccc(/C=N/NC(=O)C(NC(=O)c2ccccc2)c2n[nH]c(=O)c3ccccc23)cc1` (configuration not stated), the inhibition was 0.556%.

Take `CCNC(=S)N1CCN(CCN=CC2=C(O)CC(C)(C)CC2=O)CC1`: the inhibition was -0.44%.

For `COC(=O)C1=C(C)NC(=O)/C1=C/c1ccc(CNS(=O)(=O)c2ccc(C)cc2)o1`, the inhibition is -2.86%.

Regarding `Cc1ccc(S(=O)(=O)CCC(=O)Nc2nnc(CC(C)C)s2)cc1`, the inhibition was 10.9%.

For the molecule `COc1ccc(S(=O)(=O)N2CCN(C(=O)c3cc(C)oc3C)CC2)cc1`, the inhibition is 3.33%.

On to `Cc1cccc(NC(=O)c2cccnc2Cl)n1`, for which the inhibition was 5.58%.

As to `N#Cc1ccccc1NC(=O)c1ccc2c(c1)OCO2`, the inhibition is 2.46%.

For the molecule `COc1ccc(-c2cc3ccc(OCc4nn[nH]n4)cc3oc2=O)cc1`, the inhibition is 51% (active).

As for `O=C(Nc1ccc(C(=O)O)c(O)c1)c1ccccc1`, the inhibition is 85.1% (active).

For the molecule `O=C(N/N=C/c1ccc(OC(=O)c2ccccc2Cl)cc1)c1ccc(O)cc1`, the inhibition was 4.1%.

As to `CC[C@]12c3[nH]c4cc(CCC(=O)N(C)C)ccc4c3CCN1C(=O)[C@@H](CC(=O)NCCCn1ccnc1)C[C@@H]2C(=O)N1CCN(C(=O)C2CC2)CC1`, the inhibition was -1.68%.

`COc1ccc(CNC(=O)C2CCC(CNc3c(N4CCOCC4)c(=O)c3=O)CC2)cc1` (configuration not stated): the inhibition was -10.4%.

In the case of `COc1cc(C(=O)OC2CCOC2=O)c([N+](=O)[O-])cc1OC` (configuration not stated), the inhibition was -1.58%.

As to `O=[N+]([O-])c1cccc(C2=NCCS2)c1`, the inhibition was -1.11%.

For `CC(C)COC(=O)n1c(=O)oc2ccc(S(=O)(=O)N3CCCCC3)cc21`, the inhibition was -5.94%.

Regarding `O=C(OCC(=O)N1CCOCC1)c1ccc2ccccc2c1`, the inhibition was 4.44%.

On to `CC[N+](C)(CC)CCC[n+]1c(-c2ccccc2)c2cc(N)ccc2c2ccc(N)cc21`, for which the inhibition is 96.3% (active).

As to `CCn1nccc1C(=O)Nc1ccc(S(=O)(=O)NC23CC4CC(CC(C4)C2)C3)cc1`, the inhibition is -4.42%.

`O=C(NCC1CCCO1)c1cc2c(s1)CCCC2` (configuration not stated): the inhibition was 7.59%.

Regarding `O=C(CN1C(=O)CC(c2ccccc2)S(=O)(=O)c2ccccc21)NC1CCCC1` (configuration not stated), the inhibition is 2.74%.

Take `O=C(O)CCCN1C(=O)c2ccccc2Sc2ncccc21`: the inhibition is -1.32%.

For the molecule `O=C(O)c1ccc(N=NN2CCOCC2)cc1`, the inhibition is -2.47%.

For `CC(C)CCNC(=O)c1ccc2c(Cl)c3c(nc2c1)CCC3`, the inhibition was 84.1% (active).

In the case of `Cc1cccc(NC(=O)c2ccc3nsnc3c2)c1C`, the inhibition is 2.56%.

For `CCN(CC)S(=O)(=O)c1ccc(N2CCOCC2)c(NC(=O)c2ccc(=O)n(C)n2)c1`, the inhibition was -0.97%.

For `O=C(COC(=O)c1ccc2c(c1)OCCO2)NCc1ccccc1Cl`, the inhibition is -9.15%.

Regarding `COc1ccc2nc(Nc3nc4cc5c(cc4s3)OCCO5)sc2c1`, the inhibition was 52.6% (active).

As to `Cc1ccc(Nc2nc(-c3ccc(O)cc3O)cs2)nc1`, the inhibition is -5.69%.

Take `O=C(/C=C/c1ccco1)NC(=S)Nc1ccccc1Br`: the inhibition is -4.36%.

Take `CCO[C@@H]1OC(C(=O)NC2CC2)=C[C@H](C)[C@H]1CCCO`: the inhibition was 6.12%.

For the molecule `O=C(Nc1ccc2sc3ccccc3c(=O)c2c1)c1ccccc1Cl`, the inhibition is 51.8% (active).

Take `O=C(CCNS(=O)(=O)c1cccs1)N1CCN(c2ccc(F)cc2)CC1`: the inhibition was -1.51%.

For the molecule `CCCc1cc(=O)oc2c(C)c(OCC(=O)N3CCC(C(=O)O)CC3)ccc12`, the inhibition is -6.34%.

With `N/C(=N\OC(=O)/C=C/c1ccccc1)c1ccc(Br)cc1`, the inhibition was 9.06%.

Consider `Cc1ccc(-c2cn3cc(C)ccc3n2)cc1`, for which the inhibition was 86.5% (active).

For `CC1CCc2sc3nc(N4CCN(CCO)CC4)n4ncnc4c3c2C1` (configuration not stated), the inhibition is -6.6%.

In the case of `Cc1nnc(NC(=O)/C=C/c2ccco2)s1`, the inhibition was -7.44%.

On to `C=CCOc1ccc(/C=C2\SC(=S)N(CCC(=O)O)C2=O)cc1`, for which the inhibition was 98.9% (active).

`COC(=O)c1ccc(NC(=O)CSc2nnc(Cc3cccn3C)n2-c2ccc(F)cc2)cc1`: the inhibition is 9.96%.

`COCn1c(COc2ccccc2)nc2ccccc21`: the inhibition was 65.8% (active).

With `COc1cc(SC)ccc1C(=O)Nc1nc(C)cs1`, the inhibition is 101% (active).

For `Cc1cccc(-c2noc(CCC(=O)NC3CCCC3)n2)c1`, the inhibition was -8.85%.

Take `CC1CCc2c(c3ccccc3[nH]c2=O)O1` (configuration not stated): the inhibition was 4.43%.

Regarding `CS(=O)(=O)N1CCN(C(=O)CSc2ccccc2)CC1`, the inhibition is -0.93%.

Consider `Cc1ccc(NC(=O)NC(=O)c2ccccc2)cc1F`, for which the inhibition was 23.1%.

As for `CS(=O)(=O)n1nc(-c2ccco2)nc1N`, the inhibition is 3.45%.

As for `COCc1nnc(NC(=O)c2ccc3c(c2)OCO3)s1`, the inhibition was 12.1%.

Turning to `Cc1cc(=O)[nH]c(S)c1C#N`, the inhibition was 7.81%.
